From PubChem BioAssay come the findings set out here.

Each structure is given as a SMILES string. A number with no mark means an inactive call. The source made the active and inactive calls. Unless noted, no stated cut-off is given here; in the data, active means inhibition above about 28%; inactive means the rest.

Assay [1] is described as follows: StAR promoter reporter inhibitors, counter-screen for LRH-1 inverse agonist project, cell-based, luminescence, high throughput (AID 651611). The conditions noted are these: StAR promoter luciferase reporter counterscreen, at 3.6 µM, stronger effect = higher value.
The target of assay [2] is Nuclear receptor subfamily 5 group A member 2 (Homo sapiens) (UniProt O00482). As to the kind of experiment: LRH-1 (NR5A2) inverse agonists, retest, confirmation, cell-based, luminescence (AID 651613; in the data active means inhibition above about 42%;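 further: HEK293T cells co-transfected with LRH-1 and StAR promoter luciferase reporter; 0% = vehicle wells and 100% = parental cells lacking receptor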). Conditions: cell-based LRH-1 luciferase reporter, inverse agonism; at 3.6 µM; stronger effect = higher value.
Sequence of Nuclear receptor subfamily 5 group A member 2 (Homo sapiens) (O00482 whole entry, looked up): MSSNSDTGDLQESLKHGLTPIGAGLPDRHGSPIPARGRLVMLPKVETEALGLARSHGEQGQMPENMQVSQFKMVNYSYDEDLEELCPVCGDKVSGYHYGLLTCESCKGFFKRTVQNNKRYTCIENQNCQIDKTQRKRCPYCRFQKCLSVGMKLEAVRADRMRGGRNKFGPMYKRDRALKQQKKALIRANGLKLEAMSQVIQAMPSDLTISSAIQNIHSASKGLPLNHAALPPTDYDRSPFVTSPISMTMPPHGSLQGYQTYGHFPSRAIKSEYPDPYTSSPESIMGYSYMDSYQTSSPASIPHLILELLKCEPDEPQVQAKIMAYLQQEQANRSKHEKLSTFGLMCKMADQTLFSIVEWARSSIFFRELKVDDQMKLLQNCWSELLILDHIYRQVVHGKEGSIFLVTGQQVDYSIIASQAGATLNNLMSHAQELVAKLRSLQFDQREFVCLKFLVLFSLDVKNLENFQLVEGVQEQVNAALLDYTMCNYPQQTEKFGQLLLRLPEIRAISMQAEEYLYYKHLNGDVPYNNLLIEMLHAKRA
Assay [3] addresses Steroidogenic factor 1 (Homo sapiens) (UniProt Q13285). As to the kind of experiment: SF1 (NR5A1) inverse agonists, counter-screen for LRH-1 inverse agonist project, cell-based, luminescence, high throughput (AID 651614; in the data active means inhibition above about 44%;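 further: cells cotransfected with StAR promoter reporter and SF1 expression vector; 0% = vehicle on cells with receptor and 100% = vehicle on cells lacking receptor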). Conditions: cell-based SF1 luciferase reporter, at 3.6 µM, stronger effect = higher value.
Assay [4] in a line: VP16 transactivation reporter inhibitors, counter-screen for LRH-1 inverse agonist project, cell-based, luminescence, high throughput (AID 651615; in the data active means inhibition above about 33%). The conditions noted are these: Gal4-VP16 luciferase reporter cells, at 3.6 µM, stronger effect = higher value. For orientation: The purpose of a counterscreen is to sort out artefacts and off-target activity.

Sequence of Steroidogenic factor 1 (Homo sapiens) (Q13285 whole entry, looked up, the tested form may be a part): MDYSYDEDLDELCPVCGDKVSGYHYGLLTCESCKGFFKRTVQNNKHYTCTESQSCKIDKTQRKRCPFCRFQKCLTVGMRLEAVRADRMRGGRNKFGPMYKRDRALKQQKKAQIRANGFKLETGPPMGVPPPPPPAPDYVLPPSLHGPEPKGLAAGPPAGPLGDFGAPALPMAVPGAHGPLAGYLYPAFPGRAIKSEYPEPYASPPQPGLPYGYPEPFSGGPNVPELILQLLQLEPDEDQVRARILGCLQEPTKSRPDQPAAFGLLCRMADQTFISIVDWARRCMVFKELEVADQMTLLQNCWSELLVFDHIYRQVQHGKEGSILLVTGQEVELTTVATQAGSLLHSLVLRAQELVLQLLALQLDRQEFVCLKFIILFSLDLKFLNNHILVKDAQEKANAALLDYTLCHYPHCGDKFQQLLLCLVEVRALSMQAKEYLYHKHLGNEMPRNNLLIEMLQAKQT

A word on the inhibition: it is the relative decrease from the control value, in per cent. Turning to `Cc1nn(Cc2ccc(Cl)cc2)c(C)c1NC(=O)c1cc(C(C)C)on1`, the inhibition in assay [1] was 16.2%; in assay [2], 44.9% (active); in assay [3] it was 64.8% (active); in assay [4], 16%.
For `O=C(COc1ccc2c3c(c(=O)oc2c1)CCCC3)NCCCN1CCOCC1`, the inhibition in assay [1] was 14.4%; in assay [2], 44.6% (active); in assay [3], 45% (active); in assay [4], -6.23%.
On the same counts, the results for `COc1ccccc1NC(=O)c1ccc(NC(=O)CSc2nnnn2C)cc1` are 4.14%, 59% (active), 55.5% (active) and -1.96%.
The matching figures for `CCc1cc(=O)oc2cc3occ(-c4ccc(OC)c(F)c4)c3cc12`: 26.4%, 75% (active), 60.6% (active) and 23.1%.
On the same counts, the results for `C=CC(=O)N1C/C(=C/c2ccc(F)cc2)C(=O)/C(=C\c2ccc(F)cc2)C1` are 27.1%, 80% (active), 86.7% (active) and 63% (active).
Take `Cc1ccc(C)c(NC(=O)CSc2nc3c(oc4ccccc43)c(=O)n2-c2ccccc2)c1`: the inhibition in assay [1] was 10.6%; in assay [2] it was 50.3% (active); in assay [3] it was 46.7% (active); in assay [4], -9.48%.
The matching figures for `Cc1cc2nc(C3CCCCC3)c(Cc3ccsc3)n2c(C)c1Br`: 4.75%, 36.2%, 37.7% and 22.4%.
Consider `O=C(CSc1nc2cccc(F)c2c(=O)n1-c1ccccc1)Nc1ccc2c(c1)CCC2`, for which the inhibition in assay [1] was 19.2%; in assay [2], 57.3% (active); in assay [3], 57.5% (active); in assay [4], -5.06%.
The matching figures for `Cc1ccc(SCc2ccc(C(=O)NCc3ccncc3)cc2)cc1`: -0.78%, 55.9% (active), 53.1% (active) and -0.6%.
The matching figures for `CCn1c(SCC(=O)Nc2ccc(N3CCOCC3)cc2)nnc1-c1ccco1`: 3.02%, 58% (active), 47.3% (active) and 10.2%.
On the same counts, the results for `Cc1cc2oc(=O)cc(-c3ccccc3)c2c(C)c1-c1ccc(C#N)cc1` are 4.09%, 69% (active), 62.7% (active) and 13.8%.
For `O=C(CSc1ncnc2c1cnn2-c1ccccc1)Nc1ccc2c(c1)OCO2`, the inhibition in assay [1] was 11%; in assay [2] it was 55.6% (active); in assay [3] it was 48.5% (active); in assay [4], -7.58%.
On the same counts, the results for `COCCn1c(SCC(=O)Nc2ccc(C(C)=O)cc2)nnc1-c1ccco1` are 14.8%, 43.4% (active), 37.4% and -1.99%.
On the same counts, the results for `COc1ccc(C(NC(=O)C(C)C)c2ccc3cccnc3c2O)cc1` (stereo unspecified) are 84.5% (active), 103% (active), 91.8% (active) and 87.7% (active).
The matching figures for `CC(=O)Nc1cc(-c2ccc(F)cc2)cn2c(-c3ccc(S(C)(=O)=O)cc3)cnc12`: 12.6%, 51.4% (active), 48.7% (active) and -16.1%.
On to `COc1ccc(CCNC(=O)COC(=O)c2cc(Cl)nc(Cl)c2)cc1`, for which the inhibition in assay [1] is 3.74%; in assay [2], 47.4% (active); in assay [3], 51.4% (active); in assay [4], -2.65%.
The matching figures for `CCN(Cc1ccccc1)c1ccc(/C=N/NC(=O)c2cccc(S(=O)(=O)N3CCOCC3)c2)cc1`: 24.6%, 66.8% (active), 62.3% (active) and 28%.
With `Cc1nc2cc(N3CCCCC3)c(NC(=O)c3cccnc3)cc2c(=O)n1Cc1ccccc1`, the inhibition in assay [1] is 10.7%; in assay [2] it was 57.6% (active); in assay [3], 57.2% (active); in assay [4], -17%.
The matching figures for `CC(C)(C)C(=O)N1CCN(c2ccc(NC(=O)c3ccc([N+](=O)[O-])o3)cc2)CC1`: 11.1%, 59.7% (active), 68.6% (active) and -12.6%.
On the same counts, the results for `COc1cc(C2c3cc4c(cc3OC(Nc3ccc(C(=O)O)cc3)C2C)OCO4)cc(OC)c1OC` (stereo unspecified) are 44.5% (active), 49.7% (active), 60.9% (active) and 26.4%.
On the same counts, the results for `CCn1c(=NC(=O)CCS(=O)(=O)c2ccccc2)sc2cccc(OC)c21` are 6.25%, 108% (active), 70.3% (active) and 69.2% (active).
Take `O=C(CSc1nc2ccc(F)cc2c(=O)n1-c1ccccc1)Nc1ccc2c(c1)CCC2`: the inhibition was -3.68% in assay [1], 43.3% (active) in assay [2], 47.9% (active) in assay [3] and -3.99% in assay [4].
The matching figures for `COc1cccc(NC(=O)c2oc3ccccc3c2NC(=O)C2CC2)c1`: -5.29%, 50.6% (active), 47.1% (active) and -8.83%.
As for `c1cnn(-c2nc(N3CCOCC3)nc(N3CCOCC3)n2)c1`, the inhibition in assay [1] is 29.5% (active); in assay [2], 63.6% (active); in assay [3], 48.2% (active); in assay [4] it was 20.2%.
